Compound activity: PubChem, several laboratories
TLR4 MyD88 comp: inhibitors of TLR4-MyD88 association in cells, primary screen, cell-based, HeLa CL3-4, BLA complementation, FRET ratio; Toll-like receptor 4 (Homo sapiens) + Myeloid differentiation primary response protein …; HeLa CL3-4 TLR4/MyD88 BLA complementation; inhibition, % at 8.4 µM; hit rate 0.18% among 200,000; AID 861, 2007; in the data active means inhibition above about 25%;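 further: 0% = vehicle and 100% = reference inhibitor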
HSF1 activator: HSF-1 activators, primary screen, NIH3T3-HGL cells, MG132 stress, luminescence, single point. NIH3T3-HGL HSF-1 luciferase reporter, 8 h; 100% = twice DMSO control signal. activation, % at 9 µM. hit rate 1.7% among 300,000;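 active means mean replicate activation of at least 50% with a set share of replicates each reaching 50%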;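 further: 0% = median of the neutral control wells and 100% = twice that signal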
HSF1 inhib: HSF1 inhibitors in luciferase reporter cells, primary screen, cell-based, NIH3T3, luminescence. NIH3T3-HGL HSE-luciferase, MG132-induced, luminescence 8 h; hits give low values. activity change, negative = inhibition, % at 7.5 µM (by protocol). hit rate 0.77% among 300,000. AID 2098, 2009;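 active means more than half of replicate wells show activity change below -50%, luminescence cut by over half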;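 further: luciferase reports HSF-1 transcriptional activity via heat shock element; 0% = median of DMSO wells and -100% = zero luminescence signal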
NOD2 RIPK2 PPI: NOD2-RIPK2 binding disruptors in cells, primary screen, fluorescence, CHO cells, BLA complementation. hit rate 0.38% among 360,000. AID 624267, 2012. CCF4 ratio. inhibition, % at 4.98 µM. Receptor-interacting serine/threonine-protein kinase 2 (Homo sapiens), O43353; in the data active means inhibition above about 21%;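 further: 0% = vehicle only and 100% = reference blocker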
Target sequence (O43353 whole entry, looked up): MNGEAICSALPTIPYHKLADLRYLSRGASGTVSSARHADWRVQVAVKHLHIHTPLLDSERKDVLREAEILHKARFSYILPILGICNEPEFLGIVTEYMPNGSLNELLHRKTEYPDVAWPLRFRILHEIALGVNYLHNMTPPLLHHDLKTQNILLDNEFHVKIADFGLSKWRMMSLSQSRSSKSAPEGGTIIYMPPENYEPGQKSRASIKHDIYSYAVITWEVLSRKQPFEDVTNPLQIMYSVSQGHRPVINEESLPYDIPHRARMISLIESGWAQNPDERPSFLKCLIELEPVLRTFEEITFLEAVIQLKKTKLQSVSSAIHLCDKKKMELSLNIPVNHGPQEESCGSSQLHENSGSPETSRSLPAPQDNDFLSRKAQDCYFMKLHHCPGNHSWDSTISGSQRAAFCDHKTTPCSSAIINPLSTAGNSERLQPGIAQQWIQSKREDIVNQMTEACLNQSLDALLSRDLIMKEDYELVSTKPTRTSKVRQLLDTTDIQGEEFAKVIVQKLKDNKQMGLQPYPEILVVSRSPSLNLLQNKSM
TLR9-MyD88 block: inhibitors of TLR9-MyD88 association in cells, primary screen, cell-based, CHO, BLA complementation, fluorescence | Toll-like receptor 9 (Homo sapiens) + Myeloid differentiation primary response protein … | CCF4 FRET ratio | inhibition, % at 4.98 µM | hit rate 0.21% among 340,000 | AID 504734, 2011;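 active means inhibition above the mean over all tested compounds plus 3 SD, cut at about 21% in these data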;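 further: 0% = DMSO only wells and 100% = clavulanate BLA inhibitor control wells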
The depositor's hits bear a star; / = no result shown. Most compounds without a hit are left out; they make up all but 2.4% or so of the library.

SMILES	TLR4 MyD88 comp	HSF1 activator	HSF1 inhib	NOD2 RIPK2 PPI	TLR9-MyD88 block
COCCCn1c(-c2cccc(Cl)c2)nc2c1c(=O)[nH]c(=O)n2Cc1ccccc1	/	9.3	3.8	-12.6	-5.7
CC(=O)N(C)c1ccc(OCC(O)Cn2c3ccc(Cl)cc3c3cc(Cl)ccc32)cc1 (stereo not drawn)	-3.4	58.8*	37.8	6.9	12.0
S=C(NCCCN1CCN(CCCNC(=S)NC2CCCCC2)CC1)NC1CCCCC1	/	/	/	2.6	-6.8
COCCn1c(C)cc(C(=O)COC(=O)c2cccc(O)c2)c1C	/	-81.0	-78.9*	-0.4	0.6
CCOC(=O)Sc1nc2ncncc2[nH]1	/	/	/	4.0	0.0
CCN(C(=O)CSc1nnc(-c2cccc(Cl)c2)n1N)c1c(N)n(Cc2ccccc2)c(=O)[nH]c1=O	/	/	/	4.3	-2.5
CCc1c(C(=O)N/N=C/c2ccc(OCc3ccc(F)cc3)c(OC)c2)nnn1-c1nonc1N	/	56.7*	33.8	-1.8	-12.1
CC(C)Cn1c(N)c(C(=O)COC(=O)c2ccc([N+](=O)[O-])o2)c(=O)n(C)c1=O	-3.3	66.9*	52.6	6.3	-1.5
CCn1c(=O)cc(SCC(=O)N2CCN(C3CCCCC3)CC2)c2ccccc21	3.4	61.7*	29.6	-21.0	-4.9
CCS(=O)(=O)N1Cc2ccccc2CC1C(=O)Nc1ccc(F)c(F)c1 (stereo not drawn)	/	59.5*	15.7	-5.3	-5.3
CC(C)c1ccc(/C=C(\c2nc3ccccc3[nH]2)S(=O)(=O)c2ccccc2)cc1	8.6	102.1*	77.6	12.7	7.0
O=C(CCc1ccc(S(=O)(=O)N2CCOCC2)cc1)N/N=C/c1cccc(O)c1	-11.3	9.3	-4.1	-0.5	6.9
O=C(CCCN1CCC(C(=O)c2ccc(F)cc2)CC1)c1ccc(F)cc1	/	-3.8	-4.7	2.1	11.8
CC1CC(C)CN(C(=O)c2cccc(S(=O)(=O)NCc3ccccc3)c2)C1 (stereo not drawn)	/	/	/	8.9	-11.2
Cc1ccc(C)c(OCC(=O)N(Cc2ccccc2)c2c(N)n(Cc3ccccc3)c(=O)[nH]c2=O)c1	/	/	/	-10.6	-6.6
COc1ccc(OCCN2C(=O)c3ccccc3C2=O)cc1	0.7	-61.8	-55.5*	3.3	1.3
O=C(CSc1cccc2cccnc12)Nc1ccccc1F	/	9.6	3.5	1.2	-18.9
O=[N+]([O-])c1ccc(C2CN=C(Nc3ccccc3)S2)cc1 (stereo not drawn)	9.7	64.5*	43.6	-4.1	-2.7
CC(=O)N1c2ccc(C)cc2C(c2ccccc2)CC1C (stereo not drawn)	/	57.7*	33.8	0.7	-6.5
O=C(CSc1nnc(COc2ccc3c(c2)CCCC3)o1)Nc1ccc(F)cc1	1.4	-67.1	-58.0*	-1.4	-7.3
[O-][n+]1ccccc1SC/C=C/c1ccccc1	-1.7	53.0*	22.5	-8.6	1.3
Cc1ccc(NC(=O)c2cc([N+](=O)[O-])ccc2N2CCOCC2)cc1S(=O)(=O)N1CCOCC1	/	1.1	0.3	4.6	3.7
O=C(Nc1cccc(O)c1)c1ccc(S(=O)(=O)N2CCCCCC2)cc1	/	74.9*	36.3	-8.2	3.2
CC12c3ccccc3C(c3ccccc31)C1C(=O)N(Cc3cccnc3)C(=O)[C@H]12 (stereo partly drawn)	2.4	69.6*	29.3	-3.8	-1.7
Cc1ccc(N2CC(C(=O)N3CCC(C(=O)NCCCOC(C)C)CC3)CC2=O)cc1 (stereo not drawn)	/	4.9	-4.9	-12.6	-0.4
SMILES	TLR4 MyD88 comp	HSF1 activator	HSF1 inhib	NOD2 RIPK2 PPI	TLR9-MyD88 block
O=C(O)c1cccc(Nc2nc(N3CCOCC3)nc(N3CCOCC3)n2)c1	6.4	-6.9	-3.9	-4.8	-6.2
CC(NCc1cccnc1)c1ccccc1 (stereo not drawn)	/	1.6	-3.4	-0.7	0.3
CN(CCNC(=O)c1c[nH]c2c1ccc1ccccc12)CCNC(=O)c1c[nH]c2c1ccc1ccccc12	/	/	/	-5.8	-16.4
Cc1cc2nc3c(=O)n(CCc4ccccc4)c(=O)[nH]c3nc2cc1N	/	59.0*	20.1	12.3	4.9
FC(F)(F)c1cccc(Sc2nc(-c3ccccc3)nnc2C(F)(F)F)c1	4.1	-2.3	4.6	0.8	0.6
N#Cc1ccccc1NC(=O)COC(=O)c1c[nH]c2ccccc12	/	/	/	1.8	5.9
O=C(Cc1cccs1)NCc1ccccc1Br	/	93.8*	25.6	4.2	5.3
O=C(CSc1nnc(-c2ccccc2O)o1)N1CCCCC1	/	-2.2	7.9	-1.6	1.9
Nc1ccc2c(c1)C(=O)c1ccccc1-2	/	-3.4	-9.6	-1.4	0.1
